PubChem BioAssay
A number with no mark means an inactive call. No rule for the calls is given here. Non-standard residues stand in square brackets, D forms with d. Residues, ends and D or L forms follow the SMILES beside them. Orn = NCCC[CH](N)C(=O)O

Tested on: Aerobactin synthetase IucA (Klebsiella pneumoniae hvKP1)
Assay: Biochemical IucA enzyme inhibition primary screen of the Spectrum library (AID 1346200);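 also: 100% = wells without compound and 0% = wells lacking enzyme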
Settings: malachite green pyrophosphate, A620, at 8 µM, hits give low values

SMILES | activity remaining
Oc1c(I)cc(I)c2cccnc12 | 102%
CC(=O)O[C@H]1C[C@@H](OC(C)=O)C(C)(C)C2CC(=O)[C@]3(C)C(CC[C@@]4(C)[C@H](C(=O)O)OC(=O)C5OC543)[C@]21C (some centres undefined) | 122%
O=c1[nH]cnc2c1ncn2C1O[C@H](CO)[C@@H](O)[C@H]1O (some centres undefined) | 112%
CC1(C)S[C@@H]2[C@H](NC(=O)[C@H](NC(=O)N3CCNC3=O)c3ccccc3)C(=O)N2C1C(=O)O (some centres undefined) | 95.7%
CCCN(CCC)S(=O)(=O)c1ccc(C(=O)O)cc1 | 93.6%
CCC(=O)O[C@H]1CCC2C3CCc4cc(O)ccc4C3CC[C@@]21C (some centres undefined) | 101%
NC[C@@H]1O[C@H](O[C@@H]2[C@@H](CO)OC(O[C@@H]3[C@@H](O)[C@H](N)C[C@H](N)[C@H]3O[C@H]3O[C@H](CO)[C@@H](O)[C@H](O)[C@H]3N)[C@@H]2O)[C@H](N)[C@@H](O)[C@@H]1O (some centres undefined) | 97.1%
C[C@]12C=CC(=O)C=C1CCC1C2[C@@H](O)C[C@@]2(C)C1CC[C@]2(O)C(=O)COC(=O)CCC(=O)O (some centres undefined) | 111%
CO/N=C1\CN(c2nc3c(cc2F)c(=O)c(C(=O)O)cn3C2CC2)CC1CN (centres undefined) | 106%
Cc1cc(C)cc(OCC2CNC(=O)O2)c1 (centres undefined) | 113%
CC(C)=CCCC(C)[C@@H]1CC[C@]2(C)C3=C(CC[C@@]12C)C1(C)CC[C@H](O)C(C)(C)C1CC3 (some centres undefined) | 124%
NC[C@H]1O[C@H](OC2[C@@H](N)C[C@@H](N)[C@H](O[C@H]3O[C@H](CO)[C@@H](O)[C@H](N)[C@H]3O)[C@H]2O)[C@H](O)[C@@H](O)[C@@H]1O (some centres undefined) | 97%
CC(C)=CCc1c2c(c(O)c3c(=O)c(O)c(-c4ccccc4)oc13)C=CC(C)(C)O2 | 110%
CC(C)CC1NC(=O)C(CCCN)NC(=O)C(C(C)C)NC(=O)C(Cc2ccc(O)cc2)NC(=O)C(CCC(=O)O)NC(=O)C(CC(=O)O)NC(=O)C(Cc2ccccc2)NC(=O)C(Cc2ccccc2)NC(=O)C2CCCN2C(=O)C(Cc2ccccc2)NC1=O (centres undefined) (cyclo(DEYV[Orn]LFPFF); configuration not given here) | 113%
COc1ccc(-c2cc(=O)c3ccccc3o2)cc1 | 114%
CCOC(=O)n1ccn(C)c1=S | 127%
COc1ccc2c(c1)[C@@]1(C)CCC(=O)C[C@@H]1CC2 | 118%
COC(=O)[C@@H]1OC(=O)[C@H]2O[C@@]23[C@@]1(C)CCC1[C@@]2(C)CCC(=O)C(C)(C)C2C[C@@H](OC(C)=O)[C@]13C (some centres undefined) | 109%
CN1CCC[C@H]1c1cccnc1 | 117%
COc1cc(O)c(C(=O)/C=C/c2ccc(O)c(OC)c2)c(OC)c1 | 77.4%
CC(C(=O)O)c1ccc(-c2ccccc2)c(F)c1 (centres undefined) | 104%
CCCCCC1C(=O)CCC1CC(=O)O (centres undefined) | 93.2%
c1ccc(-c2ccc(C(c3ccccc3)n3ccnc3)cc2)cc1 (centres undefined) | 111%
CCN(CC)CCOC(=O)C(Cc1cccc2ccccc12)CC1CCCO1 (centres undefined) | 99.1%
CN(C)CC/C=C1/c2ccccc2COc2ccccc21 | 99.3%
Cc1c(C)c2c(c(C)c1O)CCC(C)(COc1ccc(CC3SC(=O)NC3=O)cc1)O2 (centres undefined) | 117%
CCC1OC(=O)[C@H](C)C(=O)[C@H](C)[C@@H](OC2O[C@H](C)C[C@H](N(C)C)[C@H]2O)[C@](C)(OC)C[C@@H](C)C(=O)[C@H](C)[C@H]2N(CCCCn3cnc(-c4cccnc4)c3)C(=O)OC12C (some centres undefined) | 121%
CN1C2CC3C[C@H]1C(O3)C2O (some centres undefined) | 108%
CCCCCC(=O)O[C@]1(C(C)=O)CCC2C3CCC4=CC(=O)CC[C@]4(C)C3CC[C@@]21C (some centres undefined) | 109%
